# From paper PMC7862700, “An all-to-all approach to the identification of sequence-specific readers for epigenetic DNA modifications on cytosine”
# Tests used:
# Assay in all cases: DAPPL (digital affinity profiling via proximity ligation, sequencing); 10 mM Tris-HCl pH 7.5, 50 mM NaCl, 1 mM DTT, 4% glycerol, room temperature, 30 min; GST-TFs on glutathione beads, 16-mer random dsDNA library, 0.1% formaldehyde crosslink after washing; high values mean tight binding
# [1] = target: T1, FLI1 (Homo sapiens, UniProt Q01543 1-452); conditions: protein: recombinant; tags: N-terminal GST; dsDNA, one strand shown
# T1 sequence: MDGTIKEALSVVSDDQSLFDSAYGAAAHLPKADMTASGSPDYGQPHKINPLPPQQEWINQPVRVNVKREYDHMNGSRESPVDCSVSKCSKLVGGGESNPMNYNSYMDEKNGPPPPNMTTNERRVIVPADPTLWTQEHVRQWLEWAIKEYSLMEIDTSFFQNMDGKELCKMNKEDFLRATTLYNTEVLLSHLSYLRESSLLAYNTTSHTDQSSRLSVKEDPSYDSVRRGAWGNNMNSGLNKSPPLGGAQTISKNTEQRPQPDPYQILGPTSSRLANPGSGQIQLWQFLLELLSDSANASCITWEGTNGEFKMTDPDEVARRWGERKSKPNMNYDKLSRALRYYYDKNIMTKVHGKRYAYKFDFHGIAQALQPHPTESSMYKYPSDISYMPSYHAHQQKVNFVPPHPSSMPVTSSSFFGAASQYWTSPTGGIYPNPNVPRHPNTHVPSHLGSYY
# Summary of the method: (§1)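 A tag-only sample was pooled with DNA-barcoded human transcription factors that had been expressed in yeast as GST fusions and captured on glutathione beads. The pools were incubated for 30 min at room temperature with 200 nmole of a random double-stranded 16-mer DNA library in Tris/NaCl/DTT/glycerol buffer, then washed, crosslinked with 0.1% formaldehyde, proximity-ligated (BsaI/T4 ligase, 1 h, 37 °C), PCR-amplified and sequenced on an Illumina NextSeq500. Binding signal is each hexamer's read frequency for a factor divided by its frequency for the tag-only sample.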
# [2] = target: T2, ELK1 (Homo sapiens, UniProt P19419 1-428); conditions: protein: recombinant; tags: N-terminal GST; dsDNA, one strand shown
# T2 sequence: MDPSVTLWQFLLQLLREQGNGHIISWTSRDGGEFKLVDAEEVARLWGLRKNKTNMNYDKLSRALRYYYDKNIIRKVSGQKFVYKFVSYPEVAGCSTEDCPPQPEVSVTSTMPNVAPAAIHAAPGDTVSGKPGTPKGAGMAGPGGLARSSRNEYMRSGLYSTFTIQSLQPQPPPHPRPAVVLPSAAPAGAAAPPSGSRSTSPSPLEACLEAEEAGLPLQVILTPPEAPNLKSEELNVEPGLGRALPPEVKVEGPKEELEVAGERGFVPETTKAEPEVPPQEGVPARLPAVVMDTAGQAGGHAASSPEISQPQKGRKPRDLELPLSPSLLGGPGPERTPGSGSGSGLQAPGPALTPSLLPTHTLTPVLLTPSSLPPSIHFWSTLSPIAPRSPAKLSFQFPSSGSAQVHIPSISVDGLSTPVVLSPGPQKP
# Summary of the method: as §1
# [3] = target: T3, GABPA (Homo sapiens, UniProt Q06546 1-454); conditions: protein: recombinant; tags: N-terminal GST; dsDNA, one strand shown
# T3 sequence: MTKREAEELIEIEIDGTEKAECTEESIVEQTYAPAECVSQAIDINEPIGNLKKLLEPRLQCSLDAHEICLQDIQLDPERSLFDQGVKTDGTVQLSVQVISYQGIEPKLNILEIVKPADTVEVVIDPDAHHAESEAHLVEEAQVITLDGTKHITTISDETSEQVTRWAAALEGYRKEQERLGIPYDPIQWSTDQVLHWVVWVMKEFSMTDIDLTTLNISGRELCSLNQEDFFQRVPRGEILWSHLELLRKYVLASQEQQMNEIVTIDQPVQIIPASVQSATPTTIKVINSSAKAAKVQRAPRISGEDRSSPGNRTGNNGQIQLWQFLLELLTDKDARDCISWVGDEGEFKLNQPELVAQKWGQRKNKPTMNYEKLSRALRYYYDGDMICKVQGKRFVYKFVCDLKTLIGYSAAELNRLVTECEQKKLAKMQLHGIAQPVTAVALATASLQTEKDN
# Summary of the method: as §1
# [4] = target: T4, ERG (Homo sapiens, UniProt P11308 1-479); conditions: protein: recombinant; tags: N-terminal GST; dsDNA, one strand shown
# T4 sequence: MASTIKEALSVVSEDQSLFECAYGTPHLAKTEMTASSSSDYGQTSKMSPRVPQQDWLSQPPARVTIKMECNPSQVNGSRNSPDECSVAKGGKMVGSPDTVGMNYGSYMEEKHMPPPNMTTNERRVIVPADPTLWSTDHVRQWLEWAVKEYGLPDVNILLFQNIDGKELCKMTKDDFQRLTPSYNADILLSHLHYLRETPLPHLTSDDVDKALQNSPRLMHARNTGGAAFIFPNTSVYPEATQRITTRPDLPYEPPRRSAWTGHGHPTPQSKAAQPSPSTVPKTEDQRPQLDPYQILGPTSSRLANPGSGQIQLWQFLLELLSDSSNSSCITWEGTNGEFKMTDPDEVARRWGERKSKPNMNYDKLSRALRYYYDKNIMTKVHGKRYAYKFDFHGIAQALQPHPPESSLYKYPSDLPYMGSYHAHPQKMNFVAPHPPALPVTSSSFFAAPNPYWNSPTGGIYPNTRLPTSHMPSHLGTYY
# Summary of the method: as §1
# [5] = target: ELF1 (Homo sapiens, UniProt P32519 1-619); conditions: protein: recombinant; tags: N-terminal GST; dsDNA, one strand shown
# Summary of the method: as §1
# [6] = target: T5, EHF (Homo sapiens, UniProt Q9NZC4 1-300); conditions: protein: recombinant; tags: N-terminal GST; dsDNA, one strand shown
# T5 sequence: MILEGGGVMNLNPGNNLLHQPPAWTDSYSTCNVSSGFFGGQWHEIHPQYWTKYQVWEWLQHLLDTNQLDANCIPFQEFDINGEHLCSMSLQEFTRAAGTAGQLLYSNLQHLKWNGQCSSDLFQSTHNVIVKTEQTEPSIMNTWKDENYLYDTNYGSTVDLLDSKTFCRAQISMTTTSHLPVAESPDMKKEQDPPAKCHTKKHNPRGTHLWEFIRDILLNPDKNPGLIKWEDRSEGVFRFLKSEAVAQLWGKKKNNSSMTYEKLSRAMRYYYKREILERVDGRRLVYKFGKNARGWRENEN
# Summary of the method: as §1
# [7] = target: SPI1 (Homo sapiens, UniProt P17947 1-270); conditions: protein: recombinant; tags: N-terminal GST; dsDNA, one strand shown
# Summary of the method: as §1
# [8] = target: SPIB (Homo sapiens, UniProt Q01892 1-262); conditions: protein: recombinant; tags: N-terminal GST; dsDNA, one strand shown
# Summary of the method: as §1
# [9] = target: T6, ELK3 (Homo sapiens, UniProt P41970 1-407); conditions: protein: recombinant; tags: N-terminal GST; dsDNA, one strand shown
# T6 sequence: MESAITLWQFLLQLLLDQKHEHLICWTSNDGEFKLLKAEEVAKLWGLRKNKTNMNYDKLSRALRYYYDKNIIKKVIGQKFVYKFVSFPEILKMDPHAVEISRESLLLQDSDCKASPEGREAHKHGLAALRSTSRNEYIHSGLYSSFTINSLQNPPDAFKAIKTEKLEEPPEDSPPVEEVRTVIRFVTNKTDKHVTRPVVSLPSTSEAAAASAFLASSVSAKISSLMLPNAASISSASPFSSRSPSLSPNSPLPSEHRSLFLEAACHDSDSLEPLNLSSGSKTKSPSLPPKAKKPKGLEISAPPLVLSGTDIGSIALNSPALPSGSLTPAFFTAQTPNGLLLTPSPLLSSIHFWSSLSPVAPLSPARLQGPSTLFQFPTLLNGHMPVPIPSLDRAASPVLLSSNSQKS
# Summary of the method: as §1
# [10] = target: T7, FEV (Homo sapiens, UniProt Q99581 1-238); conditions: protein: recombinant; tags: N-terminal GST; dsDNA, one strand shown
# T7 sequence: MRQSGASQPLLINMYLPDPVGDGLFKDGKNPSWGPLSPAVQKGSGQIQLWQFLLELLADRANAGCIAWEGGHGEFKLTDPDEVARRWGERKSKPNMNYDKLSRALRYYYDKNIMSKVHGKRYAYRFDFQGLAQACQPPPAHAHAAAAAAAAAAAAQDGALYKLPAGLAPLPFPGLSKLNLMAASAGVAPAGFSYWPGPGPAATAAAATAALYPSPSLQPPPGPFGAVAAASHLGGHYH
# Summary of the method: as §1
# [11] = target: ETV5 (Homo sapiens, UniProt P41161 1-510); conditions: protein: recombinant; tags: N-terminal GST; dsDNA, one strand shown
# Summary of the method: as §1
# [12] = target: HSF1 (Homo sapiens, UniProt Q00613 1-529); conditions: protein: recombinant; tags: N-terminal GST; chain copies: 3; dsDNA, one strand shown
# Summary of the method: as §1
# [13] = target: T8, SPIC (Homo sapiens, UniProt Q8N5J4 1-248); conditions: protein: recombinant; tags: N-terminal GST; dsDNA, one strand shown
# T8 sequence: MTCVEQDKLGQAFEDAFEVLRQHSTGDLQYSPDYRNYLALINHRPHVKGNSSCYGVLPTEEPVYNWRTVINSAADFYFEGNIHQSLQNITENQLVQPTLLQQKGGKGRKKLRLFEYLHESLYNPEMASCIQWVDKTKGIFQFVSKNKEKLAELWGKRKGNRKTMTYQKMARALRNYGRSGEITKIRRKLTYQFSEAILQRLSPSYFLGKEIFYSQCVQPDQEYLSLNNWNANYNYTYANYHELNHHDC
# Summary of the method: as §1
# [14] = target: ELF4 (Homo sapiens, UniProt Q99607 1-663); conditions: protein: recombinant; tags: N-terminal GST; dsDNA, one strand shown
# Summary of the method: as §1
# [15] = target: T9, ELK4 (Homo sapiens, UniProt P28324-2 1-405); conditions: protein: recombinant; tags: N-terminal GST; dsDNA, one strand shown
# T9 sequence: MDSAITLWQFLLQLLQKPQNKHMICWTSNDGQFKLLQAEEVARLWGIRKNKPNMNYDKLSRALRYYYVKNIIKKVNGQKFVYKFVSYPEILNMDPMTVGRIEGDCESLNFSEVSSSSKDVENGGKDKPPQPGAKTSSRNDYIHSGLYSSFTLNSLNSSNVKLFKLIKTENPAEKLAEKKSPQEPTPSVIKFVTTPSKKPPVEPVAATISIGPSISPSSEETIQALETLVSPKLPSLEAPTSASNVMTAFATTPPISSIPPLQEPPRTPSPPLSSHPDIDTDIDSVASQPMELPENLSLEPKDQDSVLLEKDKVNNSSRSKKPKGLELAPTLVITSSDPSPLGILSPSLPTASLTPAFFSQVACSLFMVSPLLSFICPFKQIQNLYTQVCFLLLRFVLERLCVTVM
# Summary of the method: as §1
# [16] = target: T10, ETV2 (Homo sapiens, UniProt O00321 1-342); conditions: protein: recombinant; tags: N-terminal GST; dsDNA, one strand shown
# T10 sequence: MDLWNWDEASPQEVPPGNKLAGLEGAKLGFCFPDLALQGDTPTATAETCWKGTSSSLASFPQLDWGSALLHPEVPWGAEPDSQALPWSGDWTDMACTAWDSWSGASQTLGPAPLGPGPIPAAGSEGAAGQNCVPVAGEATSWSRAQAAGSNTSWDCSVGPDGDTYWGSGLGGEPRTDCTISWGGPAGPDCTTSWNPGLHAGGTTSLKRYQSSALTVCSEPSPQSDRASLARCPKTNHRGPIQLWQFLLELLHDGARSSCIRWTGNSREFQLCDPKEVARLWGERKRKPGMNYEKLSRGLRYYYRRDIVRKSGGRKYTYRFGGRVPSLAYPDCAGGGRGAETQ
# Summary of the method: as §1
# [17] = target: T11, ELF3 (Homo sapiens, UniProt P78545 1-371); conditions: protein: recombinant; tags: N-terminal GST; dsDNA, one strand shown
# T11 sequence: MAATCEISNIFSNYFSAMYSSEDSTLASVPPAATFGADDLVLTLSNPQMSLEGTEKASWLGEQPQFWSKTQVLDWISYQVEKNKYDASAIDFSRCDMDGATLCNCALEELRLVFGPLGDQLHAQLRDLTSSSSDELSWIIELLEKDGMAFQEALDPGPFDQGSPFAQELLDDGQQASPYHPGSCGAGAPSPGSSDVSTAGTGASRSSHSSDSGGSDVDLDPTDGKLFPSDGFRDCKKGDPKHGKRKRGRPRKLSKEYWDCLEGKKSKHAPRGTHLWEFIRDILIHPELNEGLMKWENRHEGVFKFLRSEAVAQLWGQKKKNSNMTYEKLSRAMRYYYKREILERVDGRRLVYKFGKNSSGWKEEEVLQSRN
# Summary of the method: as §1
# [18] = target: CRX (Homo sapiens, UniProt O43186 1-299); conditions: protein: recombinant; tags: N-terminal GST; dsDNA, one strand shown
# Summary of the method: as §1
# [19] = target: ETV1 (Homo sapiens, UniProt P50549 1-477); conditions: protein: recombinant; tags: N-terminal GST; dsDNA, one strand shown
# Summary of the method: as §1
# Chain of HSF1 (Q00613 whole entry): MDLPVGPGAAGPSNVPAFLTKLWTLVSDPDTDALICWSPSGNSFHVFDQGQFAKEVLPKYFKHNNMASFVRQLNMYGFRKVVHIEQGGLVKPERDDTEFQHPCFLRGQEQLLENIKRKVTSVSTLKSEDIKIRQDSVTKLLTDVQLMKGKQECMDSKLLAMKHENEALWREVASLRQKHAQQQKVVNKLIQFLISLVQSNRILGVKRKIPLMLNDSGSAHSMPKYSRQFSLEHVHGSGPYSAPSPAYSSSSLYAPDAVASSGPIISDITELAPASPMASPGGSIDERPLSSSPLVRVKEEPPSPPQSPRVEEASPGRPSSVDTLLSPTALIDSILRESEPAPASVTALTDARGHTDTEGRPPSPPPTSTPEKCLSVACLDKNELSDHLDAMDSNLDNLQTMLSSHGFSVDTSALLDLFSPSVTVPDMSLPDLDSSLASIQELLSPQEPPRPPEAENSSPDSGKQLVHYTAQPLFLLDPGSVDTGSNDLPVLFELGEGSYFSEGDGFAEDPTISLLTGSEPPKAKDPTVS
# Chain of ETV5 (P41161 whole entry): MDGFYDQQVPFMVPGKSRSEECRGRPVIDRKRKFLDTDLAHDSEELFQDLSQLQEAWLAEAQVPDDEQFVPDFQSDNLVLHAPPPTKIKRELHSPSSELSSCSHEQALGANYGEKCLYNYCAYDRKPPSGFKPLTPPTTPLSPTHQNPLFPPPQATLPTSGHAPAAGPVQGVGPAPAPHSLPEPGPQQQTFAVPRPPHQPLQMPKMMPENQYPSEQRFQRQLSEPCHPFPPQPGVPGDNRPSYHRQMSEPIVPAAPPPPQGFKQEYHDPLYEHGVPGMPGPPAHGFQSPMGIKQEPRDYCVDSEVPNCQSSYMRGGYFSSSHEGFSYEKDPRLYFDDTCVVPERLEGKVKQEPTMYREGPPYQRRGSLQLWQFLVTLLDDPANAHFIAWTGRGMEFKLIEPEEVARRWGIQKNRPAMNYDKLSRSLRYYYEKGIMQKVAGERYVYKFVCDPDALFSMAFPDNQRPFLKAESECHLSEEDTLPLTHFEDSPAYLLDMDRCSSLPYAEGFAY
# Chain of SPIB (Q01892 whole entry): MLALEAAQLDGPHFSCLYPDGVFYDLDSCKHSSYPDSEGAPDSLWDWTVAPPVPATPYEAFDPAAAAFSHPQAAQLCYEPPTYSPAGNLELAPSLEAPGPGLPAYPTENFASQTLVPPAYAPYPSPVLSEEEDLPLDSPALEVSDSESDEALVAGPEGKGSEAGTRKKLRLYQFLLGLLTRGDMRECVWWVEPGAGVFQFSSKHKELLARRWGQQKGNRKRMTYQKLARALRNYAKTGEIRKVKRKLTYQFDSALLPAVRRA
# Chain of ETV1 (P50549 whole entry): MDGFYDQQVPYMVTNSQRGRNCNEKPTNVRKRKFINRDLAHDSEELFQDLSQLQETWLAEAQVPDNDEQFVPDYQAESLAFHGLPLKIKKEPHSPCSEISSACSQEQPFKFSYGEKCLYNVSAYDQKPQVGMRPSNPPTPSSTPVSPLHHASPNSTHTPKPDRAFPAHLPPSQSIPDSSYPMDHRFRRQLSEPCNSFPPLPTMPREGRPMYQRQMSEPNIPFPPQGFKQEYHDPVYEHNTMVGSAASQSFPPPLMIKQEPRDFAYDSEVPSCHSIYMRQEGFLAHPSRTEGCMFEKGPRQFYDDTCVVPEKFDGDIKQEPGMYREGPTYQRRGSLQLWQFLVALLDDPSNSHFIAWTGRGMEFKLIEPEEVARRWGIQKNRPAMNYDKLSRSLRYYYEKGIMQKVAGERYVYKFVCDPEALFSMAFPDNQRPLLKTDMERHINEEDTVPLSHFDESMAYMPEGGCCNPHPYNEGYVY
# Chain of ELF4 (Q99607 whole entry): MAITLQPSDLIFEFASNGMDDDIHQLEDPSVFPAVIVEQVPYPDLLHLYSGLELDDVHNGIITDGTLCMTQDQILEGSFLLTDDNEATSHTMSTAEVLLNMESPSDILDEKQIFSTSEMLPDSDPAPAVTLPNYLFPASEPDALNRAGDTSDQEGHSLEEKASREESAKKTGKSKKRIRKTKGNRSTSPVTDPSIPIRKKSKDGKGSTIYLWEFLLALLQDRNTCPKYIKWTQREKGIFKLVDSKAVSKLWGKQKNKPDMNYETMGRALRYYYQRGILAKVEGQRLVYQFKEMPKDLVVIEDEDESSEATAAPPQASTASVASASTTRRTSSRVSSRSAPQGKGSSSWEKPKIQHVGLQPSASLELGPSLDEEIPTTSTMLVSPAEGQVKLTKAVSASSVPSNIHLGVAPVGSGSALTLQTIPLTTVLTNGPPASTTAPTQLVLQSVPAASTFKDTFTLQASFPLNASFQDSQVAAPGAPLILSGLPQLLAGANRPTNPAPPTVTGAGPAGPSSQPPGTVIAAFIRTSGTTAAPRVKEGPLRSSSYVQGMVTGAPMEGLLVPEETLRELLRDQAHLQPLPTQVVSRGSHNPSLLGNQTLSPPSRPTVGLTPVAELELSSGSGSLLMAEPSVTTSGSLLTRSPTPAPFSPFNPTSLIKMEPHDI
# Chain of ELF1 (P32519 whole entry): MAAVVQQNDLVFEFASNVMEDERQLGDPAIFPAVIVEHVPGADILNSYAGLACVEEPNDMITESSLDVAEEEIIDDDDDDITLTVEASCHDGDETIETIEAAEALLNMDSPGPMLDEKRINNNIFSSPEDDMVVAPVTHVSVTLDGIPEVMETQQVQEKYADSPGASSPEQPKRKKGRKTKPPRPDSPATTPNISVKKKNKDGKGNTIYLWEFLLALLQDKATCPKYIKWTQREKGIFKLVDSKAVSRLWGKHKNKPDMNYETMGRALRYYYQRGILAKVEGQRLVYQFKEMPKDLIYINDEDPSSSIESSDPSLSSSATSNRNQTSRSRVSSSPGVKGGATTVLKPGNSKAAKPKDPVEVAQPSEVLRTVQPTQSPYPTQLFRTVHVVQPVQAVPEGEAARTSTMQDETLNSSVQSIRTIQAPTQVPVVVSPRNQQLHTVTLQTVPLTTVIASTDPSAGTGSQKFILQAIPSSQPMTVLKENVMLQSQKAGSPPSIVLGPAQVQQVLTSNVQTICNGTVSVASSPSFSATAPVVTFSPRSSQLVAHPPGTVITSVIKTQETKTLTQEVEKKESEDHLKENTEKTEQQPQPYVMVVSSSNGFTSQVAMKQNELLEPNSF
# Chain of CRX (O43186 whole entry): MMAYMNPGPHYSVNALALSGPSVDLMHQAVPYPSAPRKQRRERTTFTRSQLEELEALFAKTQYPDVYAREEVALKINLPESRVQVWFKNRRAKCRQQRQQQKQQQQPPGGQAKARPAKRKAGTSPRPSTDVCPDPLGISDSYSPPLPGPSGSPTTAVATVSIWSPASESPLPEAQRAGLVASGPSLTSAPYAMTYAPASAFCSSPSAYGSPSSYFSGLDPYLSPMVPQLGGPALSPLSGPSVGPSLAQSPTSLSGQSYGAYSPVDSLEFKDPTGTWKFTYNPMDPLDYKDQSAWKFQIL
sequence,measurement,setting,value
CAACTT,binding signal,[1],"1.62 fold enrichment (6-mer frequency, TF over GST control)"
same,binding signal,[2],"1.62 fold enrichment (6-mer frequency, TF over GST control)"
same,binding signal,[3],"1.53 fold enrichment (6-mer frequency, TF over GST control)"
same,binding signal,[4],"1.68 fold enrichment (6-mer frequency, TF over GST control)"
same,binding signal,[5],"1.55 fold enrichment (6-mer frequency, TF over GST control)"
same,binding signal,[6],"1.54 fold enrichment (6-mer frequency, TF over GST control)"
same,binding signal,[7],"1.69 fold enrichment (6-mer frequency, TF over GST control)"
same,binding signal,[8],"1.68 fold enrichment (6-mer frequency, TF over GST control)"
same,binding signal,[9],"1.59 fold enrichment (6-mer frequency, TF over GST control)"
same,binding signal,[10],"1.78 fold enrichment (6-mer frequency, TF over GST control)"
same,binding signal,[11],"1.58 fold enrichment (6-mer frequency, TF over GST control)"
same,binding signal,[12],"1.22 fold enrichment (6-mer frequency, TF over GST control)"
same,binding signal,[13],"1.77 fold enrichment (6-mer frequency, TF over GST control)"
same,binding signal,[14],"1.57 fold enrichment (6-mer frequency, TF over GST control)"
same,binding signal,[15],"1.65 fold enrichment (6-mer frequency, TF over GST control)"
same,binding signal,[16],"1.4 fold enrichment (6-mer frequency, TF over GST control)"
same,binding signal,[17],"1.61 fold enrichment (6-mer frequency, TF over GST control)"
same,binding signal,[18],"1.25 fold enrichment (6-mer frequency, TF over GST control)"
same,binding signal,[19],"1.54 fold enrichment (6-mer frequency, TF over GST control)"
